Broadly, the AC50 is the midpoint of the concentration-response curve, whichever way the signal moves.

Inconclusive results are not listed. Calls of active or inactive are those of the source. The calls were made as follows: active = hit-call score of the fitted dose curve at least 0.9, where 1 is the maximum; inconclusive = response in the unintended direction; inactive = score below 0.9.

The target in the assay is Estrogen receptor (Homo sapiens) (UniProt P03372). Briefly: CCTE_Deisenroth_AIME_384WELL_LUC_Inactive: CCTE's 384-well Estrogen Receptor Transactivation Assay without AIME metabolic competence (ERTA luciferase; metabolism negative), Deisenroth Lab (AID 2284038).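 Also: hits raise estrogen receptor luciferase signal so potencies reflect agonists.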 How it is done: CCTE_Deisenroth_AIME_384WELL (AIME metabolism assay) is a cell-based, single-readout assay that uses VM7Luc4E2, a human mammary gland/breast cell line, with measurements taken at 24 hour after chemical dosing in a 384-well plate.CCTE_Deisenroth_AIME_384WELL_LUC_Inactive is one of four assay components measured or calculated from the CCTE_Deisenroth_AIME_384WELL assay. It is designed to make measurements of luciferase induction, a form of inducible reporter, as detected with bioluminescence signals by luciferase-coupled ATP quantitation technology.CCTE_Deisenroth_AIME_384WELL_LUC_Inactive is a component of the CCTE_Deisenroth_AIME_384WELL assay that measures the effect of retroftting the VM7Luc ERTA assay with the Alginate Immobolization of Metabolic Enzymes (AIME) metabolism method. AIME is optimized to impart phase I hepatic metabolism using phenobarbital/beta-naphthoflavone induced hepatic S9 from male Sprague Dawley rats. Parent chemicals are incubated for 2 hours in the AIME assay prior to transfer to the VM7Luc ERTA assay plate. […] This endpoint evaluates reporter induction in metabolism negative mode. Using a type of inducible reporter in VM7Luc cells, gain-of-signal activity can be used to understand changes in the reporter gene as they relate to xenobiotic metabolism and the gene ESR1. This assay endpoint, CCTE_Deisenroth_AIME_384WELL_LUC_Inactive, was analyzed in the positive analysis fitting direction relative to 17beta-estradiol as the positive control in the ERTA assay. To generalize the intended target to other relatable targets, this assay endpoint is annotated to the nuclear receptor intended target family, where the subfamily is steroidal.
Estrogen receptor (Homo sapiens), sequence (P03372 whole entry, looked up): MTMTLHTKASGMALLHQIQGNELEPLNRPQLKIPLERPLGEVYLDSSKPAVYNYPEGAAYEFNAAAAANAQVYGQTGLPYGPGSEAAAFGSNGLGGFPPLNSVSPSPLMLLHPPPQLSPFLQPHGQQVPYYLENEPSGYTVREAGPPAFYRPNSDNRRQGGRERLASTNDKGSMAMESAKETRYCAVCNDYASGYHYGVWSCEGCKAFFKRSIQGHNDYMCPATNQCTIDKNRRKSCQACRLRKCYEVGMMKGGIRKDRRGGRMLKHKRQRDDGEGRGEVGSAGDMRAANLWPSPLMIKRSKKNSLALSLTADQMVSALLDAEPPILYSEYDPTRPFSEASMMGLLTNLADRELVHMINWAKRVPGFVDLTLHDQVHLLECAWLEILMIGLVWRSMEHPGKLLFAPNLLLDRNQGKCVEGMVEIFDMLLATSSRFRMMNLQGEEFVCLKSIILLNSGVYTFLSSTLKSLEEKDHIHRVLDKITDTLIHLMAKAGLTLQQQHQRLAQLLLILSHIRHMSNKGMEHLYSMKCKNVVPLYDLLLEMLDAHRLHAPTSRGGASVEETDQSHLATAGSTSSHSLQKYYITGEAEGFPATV
The AIME procedure consists of a preparative "pre-stamping" step using a barium chloride/poly-L-lysine (PLL) solution followed by "stamping" the lid in alginate-hepatic S9 (metabolism positive) or alginate-water (metabolism negative) to form microspheres. Once stamping is completed, the AIME lids are placed in duplicate microplates (metabolism positive or negative) containing chemical solutions and incubated for two hours to facilitate metabolic reactions. The conditioned medium, containing parent chemical or metabolites, is then transferred to the cell-based VM7Luc Estrogen Receptor Transactivation Assay (ERTA) for 24 hours. A typical experimental design tests a 10-point concentration series (0.002 - 200 uM) for 8 compounds (96-well format)1 or 32 compounds (384-well format)2 in single technical replicate. AIME assay controls include trans-stilbene (bioactivated control) and ethylparaben (bioinactivated control). ERTA assay plate controls include 17-beta estradiol (positive control) and DMSO (solvent control). Experiments typically comprise a minimum of four experimental replicates (n=4).
Turning to `Cc1c2ccccc2c(C)c2c1ccc1ccccc12`, the call was inactive.
The same measure, in the same setting: for `O=c1[nH]sc2ccccc12` the value was “inactive”.
`O=C(Nc1ccc(Cl)cc1)Nc1ccc(Cl)c(Cl)c1`: the result was inactive.
The same measure, in the same setting: for `CC(C)(C)c1cc(/C=C2\SC(N)=NC2=O)cc(C(C)(C)C)c1O` the value was “inactive”.
Regarding `O=C(O)Cn1c(=O)n(Cc2ccc(Br)cc2F)c(=O)c2ccc(Cl)cc21`, the AC50 was 106 µM (active).
Take `COc1cccc([C@H](O)C2CCN(CCc3ccc(F)cc3)CC2)c1OC`: the result was inactive.
Same read-out and setting: for `CCCCCCCCOC(=O)c1cc(O)c(O)c(O)c1` the value was “inactive”; for `CCN(CC)C(=O)c1cc(S(=O)(=O)Cc2ccccc2)c(N2CCC(c3ccccc3)CC2)cc1N(CC)CCN(C)C`, “inactive”.
On to `OCCO`, for which the AC50 was 19.8 µM (active).
As for `COCC(C)OCC(C)OCC(C)O` (stereo not drawn), the compound was called inactive.
Consider `CCCCCCCCN(C)CCCCCCCC`, for which the call was inactive.
`CCCOC(=O)c1cc(O)c(O)c(O)c1`: the AC50 is 43.6 µM (active).
For `CCCCCCCCCCCO`, the call was inactive.
On the same count and under the same terms, for `OC12N=C(c3ccccc3)SC1Cc1cc(Cl)ccc12` (stereo not drawn) the value was “inactive”.
Same read-out and setting: for `c1ccc2ccccc2c1` the value was “inactive”; for `Cc1cn([C@H]2C[C@H](N=[N+]=[N-])[C@@H](CO)O2)c(=O)[nH]c1=O`, “inactive”.
Take `Cc1ccc(C(C)C)cc1`: the compound was called inactive.
Take `Cc1oc2c(NC(=O)c3c(Cl)cccc3Cl)cccc2c1C(C)(C)O`: the compound was classed as inactive.
